This is one part of the list. A number with no mark means an inactive call.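 Rule for the calls: active = fluorescence interference ratio at or above 1.2, signal boosting, or at or below 0.8, signal quenching; inactive = ratio between 0.8 and 1.2.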
Test: signal quenchers or enhancers, Cy5-oligo/SSB – biochemical, E. coli SSB, selected ChemBridge compounds, artefact control for HCV NS3 helicase inhibitor project (AID 720487);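 note: ratio of compound well signal to mean negative control signal so 1 means no effect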
Conditions: Cy5-dT15/E. coli SSB fluorescence interference; at 100 µM; actives lie on both sides

## CCOc1cc(C=C2C(=O)NC(=O)NC2=O)cc(Br)c1OCCOc1ccccc1C
  fluorescence interference ratio: 0.894
